Source: PubChem BioAssay AID1159580 (chemical genetic matrix, 2015)
Out of some 5,500 compounds screened, about 2,000 (36%) were called active. About 18% were inconclusive and are not listed. Rule as the data show it: active = normalized growth mostly below about 0.91 (no sharp cut-off); inconclusive = no clear call, values can overlap the other calls; inactive = mostly above about 0.92. The list shows a part of the results.

Test: chemical genetic growth profiling, strain panel (AID 1159580);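 also: tested at 20 µM; growth read once vehicle control cultures reached saturation at 30 °C; 1 = growth at the plate median or of vehicle wells; lower values mean less growth of the strain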
Settings: growth OD

Measured: normalized growth

COc1nc(NC(C)C)nc(NC(C)C)n1
inactive: S. cerevisiae deletion strains, locus YJR075W, strain HOC1, hits give low values 1 | S. cerevisiae deletion strains, locus YKL009W, strain mrt4, hits give low values 1.02 | S. cerevisiae deletion strains, locus YKL068W, hits give low values 1.01 | S. cerevisiae deletion strains, locus YKL085W, strain MDH1 (second series), hits give low values 1.01 | S. cerevisiae deletion strains, locus YKL085W, strain MDH1, hits give low values 1.01 | S. cerevisiae deletion strains, locus YKL160W, strain elf1, hits give low values 1.02 | S. cerevisiae deletion strains, locus YKL190W, strain CNB1, hits give low values 1.02 | S. cerevisiae deletion strains, locus YKR001C, strain vps1, hits give low values 1.02 | S. cerevisiae deletion strains, locus YKR026C, strain gcn3, hits give low values 1.02 | S. cerevisiae deletion strains, locus YKR091W, strain srl3, hits give low values 1.02 | S. cerevisiae deletion strains, locus YLL001W, strain dnm1, hits give low values 1.02 | S. cerevisiae deletion strains, locus YLL026W, hits give low values 1.02 | S. cerevisiae deletion strains, locus YLL041C, strain sdh2, hits give low values 1.02 | S. cerevisiae deletion strains, locus YLR027C, strain aat2, hits give low values 1.03 | S. cerevisiae deletion strains, locus YLR039C, strain RIC1, hits give low values 1.02 | S. cerevisiae deletion strains, locus YLR058C, strain SHM2, hits give low values 1 | S. cerevisiae deletion strains, locus YLR102C, strain apc9, hits give low values 1.02 | S. cerevisiae deletion strains, locus YLR113W, strain HOG1, hits give low values 0.986 | S. cerevisiae deletion strains, locus YLR221C, strain rsa3, hits give low values 1.04 | S. cerevisiae deletion strains, locus YLR258W, strain gsy2, hits give low values 1.01 | S. cerevisiae deletion strains, locus YLR262C, strain YPT6 (second series), hits give low values 1.02 | S. cerevisiae deletion strains, locus YLR262C, strain YPT6, hits give low values 1.02 | S. cerevisiae deletion strains, locus YLR268W, strain sec22, hits give low values 1.01 | S. cerevisiae deletion strains, locus YLR320W, strain mms22, hits give low values 1.04 | S. cerevisiae deletion strains, locus YLR330W, strain CHS5, hits give low values 1.01 | S. cerevisiae deletion strains, locus YLR342W, strain FKS1 (second series), hits give low values 1.03 | S. cerevisiae deletion strains, locus YLR342W, strain FKS1, hits give low values 1.01 | S. cerevisiae deletion strains, locus YLR357W, strain rsc2, hits give low values 1.03 | S. cerevisiae deletion strains, locus YLR370C, strain arc18, hits give low values 1.04 | S. cerevisiae deletion strains, locus YLR371W, strain rom2, hits give low values 1.02 | S. cerevisiae deletion strains, locus YLR384C, strain iki3, hits give low values 1.03 | S. cerevisiae deletion strains, locus YLR418C, strain cdc73, hits give low values 1.01 | S. cerevisiae deletion strains, locus YML016C, strain PPZ1, hits give low values 1.01 | S. cerevisiae deletion strains, locus YML032C, strain rad52, hits give low values 1.02 | S. cerevisiae deletion strains, locus YML120C, strain ndi1, hits give low values 1.02 | S. cerevisiae deletion strains, locus YML124C, strain tub3, hits give low values 1.02 | S. cerevisiae deletion strains, locus YMR058W, strain fet3, hits give low values 1.03 | S. cerevisiae deletion strains, locus YMR078C, strain ctf18, hits give low values 1.03 | S. cerevisiae deletion strains, locus YMR125W, strain sto1, hits give low values 1.03 | S. cerevisiae deletion strains, locus YMR129W, hits give low values 1.01 | S. cerevisiae deletion strains, locus YMR205C, strain PFK2, hits give low values 1.01 | S. cerevisiae deletion strains, locus YMR223W, strain ubp8, hits give low values 1.02 | S. cerevisiae deletion strains, locus YMR231W, strain pep5, hits give low values 1.02 | S. cerevisiae deletion strains, locus YMR263W, strain SAP30, hits give low values 1.02 | S. cerevisiae deletion strains, locus YMR307W, strain GAS1, hits give low values 1.04 | S. cerevisiae deletion strains, locus YNL067W, strain RPL9B, hits give low values 1.01 | S. cerevisiae deletion strains, locus YNL071W, strain lat1, hits give low values 1.01 | S. cerevisiae deletion strains, locus YNL128W, strain TEP1, hits give low values 1 | S. cerevisiae deletion strains, locus YNL153C, strain GIM3, hits give low values 1.01 | S. cerevisiae deletion strains, locus YNL183C, strain NPR1, hits give low values 0.999 | S. cerevisiae deletion strains, locus YNL209W, strain ssb2, hits give low values 1.02 | S. cerevisiae deletion strains, locus YNL233W, strain BNI4, hits give low values 1.01 | S. cerevisiae deletion strains, locus YNL248C, strain rpa49, hits give low values 1.04 | S. cerevisiae deletion strains, locus YNL250W, strain rad50, hits give low values 1.01 | S. cerevisiae deletion strains, locus YNL271C, strain bni1, hits give low values 1.01 | S. cerevisiae deletion strains, locus YNL298W, strain CLA4, hits give low values 1.03 | S. cerevisiae deletion strains, locus YNL307C, strain MCK1, hits give low values 1.03 | S. cerevisiae deletion strains, locus YNL322C, strain KRE1 (second series), hits give low values 1.02 | S. cerevisiae deletion strains, locus YNL322C, strain KRE1, hits give low values 1 | S. cerevisiae deletion strains, locus YNR049C, strain mso1, hits give low values 1.05 | S. cerevisiae deletion strains, locus YNR052C, strain pop2, hits give low values 1.03 | S. cerevisiae deletion strains, locus YOL006C, strain TOP1, hits give low values 1.03 | S. cerevisiae deletion strains, locus YOL012C, strain htz1 1.23 | S. cerevisiae deletion strains, locus YOL147C, strain pex11, hits give low values 1.02 | S. cerevisiae deletion strains, locus YOR001W, strain rrp6, hits give low values 1.02 | S. cerevisiae deletion strains, locus YOR061W, strain CKA2, hits give low values 1 | S. cerevisiae deletion strains, locus YOR069W, strain VPS5, hits give low values 1.01 | S. cerevisiae deletion strains, locus YOR070C, strain gyp1, hits give low values 1.03 | S. cerevisiae deletion strains, locus YOR080W, strain dia2, hits give low values 1.03 | S. cerevisiae deletion strains, locus YOR083W, strain WHI5, hits give low values 1.01 | S. cerevisiae deletion strains, locus YOR106W, strain vam3, hits give low values 1.02 | S. cerevisiae deletion strains, locus YOR136W, strain idh2, hits give low values 1.02 | S. cerevisiae deletion strains, locus YOR144C, strain elg1, hits give low values 1.03 | S. cerevisiae deletion strains, locus YOR184W, strain ser1, hits give low values 1.03 | S. cerevisiae deletion strains, locus YOR231W, strain MKK1, hits give low values 1.05 | S. cerevisiae deletion strains, locus YOR265W, strain rbl2, hits give low values 1.01 | S. cerevisiae deletion strains, locus YOR270C, strain vph1, hits give low values 1.06 | S. cerevisiae deletion strains, locus YOR290C, strain snf2, hits give low values 0.997 | S. cerevisiae deletion strains, locus YOR316C, strain cot1, hits give low values 1.02 | S. cerevisiae deletion strains, locus YPL051W, strain arl3, hits give low values 1.01 | S. cerevisiae deletion strains, locus YPL055C, strain LGE1, hits give low values 1.02 | S. cerevisiae deletion strains, locus YPL078C, strain atp4, hits give low values 1.01 | S. cerevisiae deletion strains, locus YPL106C, strain sse1, hits give low values 1.01 | S. cerevisiae deletion strains, locus YPL240C, strain hsp82, hits give low values 1.01 | S. cerevisiae deletion strains, locus YPL241C, strain CIN2, hits give low values 1.02 | S. cerevisiae deletion strains, locus YPL256C, strain CLN2, hits give low values 1.08 | S. cerevisiae deletion strains, locus YPR119W, strain clb2, hits give low values 1.01 | S. cerevisiae deletion strains, locus YPR141C, strain kar3, hits give low values 1.03 | S. cerevisiae deletion strains, locus YPR163C, strain tif3, hits give low values 1.02 | S. cerevisiae deletion strains, locus YPR167C, strain met16, hits give low values 1.02 | S. cerevisiae deletion strains, strain wtn01, hits give low values 1.01 | S. cerevisiae strains, strain wild type, hits give low values 1
